# Test results from PubChem BioAssay (NCI).
# Compounds without any hit were thinned out: in the full panel of roughly 79,000, 15% have a hit. Values without a mark were called inactive. Calls of active or inactive are those of the source. No stated cut-off is given here; in the data, active means growth inhibition above about 70%; inactive means the rest.
# Assay: NCI Yeast Anticancer Drug Screen. Data for the wt1 strain (AID 149);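 further: 0% = growth of vehicle-treated wt1 cultures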
# Conditions: S. cerevisiae wt1 strain (SPY 50644) growth inhibition, stronger effect = higher value
# Description: Growth inhibition of yeast strains with defined genetic alterations is measured as a screen for potential anti-cancer activity. Selected strains with alterations in DNA damage repair or cell cycle control were exposed to compounds and growth inhibition was measured relative to vehicle treated controls. The strain used in this assay is wt1
SMILES,growth inhibition (at 1.2 µM) [%],growth inhibition (at 3.7 µM) [%],growth inhibition (at 11.0 µM),growth inhibition (at 33.0 µM),growth inhibition (at 100.0 µM)
O=[N+]([O-])/C=C/c1ccc2ccccc2c1,-1,7,99% (active),100% (active),100% (active)
O=[n+]1c2ccc(Cl)cc2n([O-])c2ccc(Cl)cc21,-2,2,2%,7%,12%
O=[N+]([O-])CC(SCc1ccccc1)c1ccc2c(c1)OCO2 (stereo not given),23,36,70% (active),98% (active),98% (active)
CN(C)C[C@H]1CC[C@@H](CN(C)C)C1=O,24,25,25%,14%,47%
CCS(=O)(=O)c1ccc(/C=C/C=N/NC(=S)NCC(C)C)cc1,0,-3,5%,-4%,4%
CC[n+]1ccc2c(C)c3[nH]c4ccc(O)cc4c3c(C)c2c1,-13,7,3%,9%,14%
CCCCCCCCCCCC1=C(O)C(=O)C=C(O)C1=O,-4,-7,64%,94% (active),91% (active)
O=C1c2ccccc2C(=O)c2cc(CBr)ccc21,0,0,-1%,18%,53%
